# Screening results: PubChem, The Scripps Research Institute Molecular Screening Center
# Most compounds without a hit are left out; they make up all but 3.4% or so of the library.
# MITF primary: MITF inhibitors, primary screen, biochemical, AlphaScreen, human; Microphthalmia-associated transcription factor (Homo sapiens), O75030; AlphaScreen MITF homodimerization, bead proximity signal; inhibition, % at 2.6 µM; 650,000 tested, 0.91% active; AID 1259374, 2018; in the data active = inhibition above about 50%;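 also: 0% = vehicle wells with protein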
# Target sequence (O75030 whole entry, looked up): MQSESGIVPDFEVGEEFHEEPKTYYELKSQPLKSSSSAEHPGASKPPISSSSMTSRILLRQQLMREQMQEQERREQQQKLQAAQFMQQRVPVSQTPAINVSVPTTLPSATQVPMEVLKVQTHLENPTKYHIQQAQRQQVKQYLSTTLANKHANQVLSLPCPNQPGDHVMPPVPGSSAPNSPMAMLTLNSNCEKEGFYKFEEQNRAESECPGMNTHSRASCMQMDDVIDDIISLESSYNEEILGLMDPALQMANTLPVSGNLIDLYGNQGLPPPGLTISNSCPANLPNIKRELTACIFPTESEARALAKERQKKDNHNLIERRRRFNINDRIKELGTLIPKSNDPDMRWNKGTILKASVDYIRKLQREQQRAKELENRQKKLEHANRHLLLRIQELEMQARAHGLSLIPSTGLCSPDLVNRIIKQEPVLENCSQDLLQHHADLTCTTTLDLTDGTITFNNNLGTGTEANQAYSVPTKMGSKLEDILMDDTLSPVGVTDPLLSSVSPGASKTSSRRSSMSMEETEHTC
# GPR151 activ: activators of human GPR151, primary screen, cell-based, PathHunter beta-arrestin, luminescence; activation, % at 11.2 µM; G-protein coupled receptor 151 (Homo sapiens), Q8TDV0; AID 1508602, 2020; 650,000 tested, 1% active; PathHunter beta-arrestin GPR151 cells; in the data active = activation above about 4.9%;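 also: 0% = median of compound wells and 100% = cells with positive control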
# TEAD-YAP block: TEAD-YAP interaction inhibition, primary screen, TEAD-YAP interaction inhibitor project, luminescence, HEK-TIYL cells. TEAD-Gal4/YAP UAS-luciferase luminescence. inhibition, % at 9.12 µM. 640,000 tested, 1.4% active. AID 1259422, 2018; in the data active = inhibition above about 32%;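 also: 0% = median of test compound wells and 100% = reference inhibitor wells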
# FBW7 activator: FBW7 E3 ligase activators, primary screen, biochemical, AlphaScreen, human; F-box/WD repeat-containing protein 7 (Homo sapiens), Q969H0; AlphaScreen FBW7–phospho-cyclin E peptide binding, activator screen; normalized activity (activation), % at 26.1 µM; 650,000 tested, 0.13% active; in the data active = normalized activity above about 1.9%;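 also: purified mutant Fbw7 with reduced substrate affinity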
# * hit, by the source's call.
SMILES,MITF primary,GPR151 activ,TEAD-YAP block,FBW7 activator
COc1cc2cc(C#N)c(SCC(=O)NCc3cccs3)nc2cc1OC,-8,-1,-2,0
c1ccc(-c2nc(NC3CC3)cc(-c3cccnc3)n2)cc1,17,1,23,0
O=C(Nc1ccccc1)C1=C(c2ccccc2)S(=O)(=O)CCS1(=O)=O,11,1,81*,1
Cc1ccc(C)n1-c1cc(C(=O)O)ccc1Cl,76*,-1,6,-1
CC(C)(C)c1ccc(OCC(=O)Nc2nccs2)cc1,-1,0,74*,0
CCOC(=O)C1=C(N)N(c2cccc([N+](=O)[O-])c2)C2=C(C(=O)CC(C)(C)C2)C1c1ccc(SC)cc1 (stereo not drawn),10,-1,5,0
O=C(O)/C=C\C(=O)Nc1ccc(Cl)c(Cl)c1,19,0,1,0
Nc1c(C(=O)Nc2ccc(F)cc2)nnn1Cc1cccc(Cl)c1,11,1,33*,0
COc1ccc2c(c1)c1nc(N(C)C)nc3c1n2CCN3C,12,0,88*,0
O=S(=O)(c1ccc2ccccc2c1)N1CCN(Cc2c[nH]c3ccccc23)CC1,39,-1,3,0
CCN1CCN(c2c(Cl)cccc2NS(=O)(=O)c2ccc(Br)cc2)CC1,6,0,-2,0
COc1ccc(-c2cn3c(C)c(C(=O)N4CCC(C)CC4)sc3n2)cc1,8,0,-14,0
CCOC(=O)C1CCCN(S(=O)(=O)c2cc(C(=O)Nc3ccc(Oc4ccccc4)cc3)ccc2F)C1 (stereo not drawn),8,-1,53*,0
O=C(/C=C/c1ccc(Br)cc1)Nc1ccccn1,11,-7,35*,0
COCCNC(=O)c1ccc(N(CC(C)C)C2=NC3CS(=O)(=O)CC3S2)cc1 (stereo not drawn),9,0,6,0
COc1cccc(C2c3c(-c4ccccc4O)n[nH]c3C(=O)N2CCO)c1 (stereo not drawn),12,0,-2,0
COc1ccc2c(c1)C1C=CCC1C(c1ccc(C(=O)O)cc1)N2 (stereo not drawn),52*,-2,-14,-1
COc1ccccc1C(=O)N/N=C/c1cc([N+](=O)[O-])cc(OC)c1O,-10,-1,-21,1
CC1CCCC(C)N1C(=O)Cn1c(SCC(=O)N(C)C)nc2ccccc21 (stereo not drawn),-27,0,10,0
CC1CCN(c2ccc(N)c3nonc23)CC1,5,0,-2,-1
COc1cccc(-c2nnc(SCC(=O)Nc3ccccc3OC)n2-n2cccc2)c1,2,-1,50*,0
CNC(=O)c1cc(F)ccc1Nc1cc(Nc2ccc(NC(C)=O)cc2)ncc1C(F)(F)F,0,0,38*,0
COc1ccc(S(=O)(=O)Nc2cccc(-c3ccc4nncn4n3)c2)cc1F,15,0,45*,1
CCCNC(=O)c1ccccc1NS(=O)(=O)c1cccc([N+](=O)[O-])c1,6,0,-3,0
Cc1cc(Nc2ccc(Cl)cc2)nc(N)n1,0,-1,-59,0
SMILES,MITF primary,GPR151 activ,TEAD-YAP block,FBW7 activator
Cc1ccc(-c2cccc3cnc(Nc4ccc(-n5cnc(-c6ccccn6)n5)cc4)nc23)cn1,28,0,28,5.7*
Cn1cc(S(=O)(=O)N2CCc3ccccc32)cc1C(=O)NC(C)(C)C,-11,1,37*,0
COc1ccc(S(=O)(=O)N2CCCc3ccccc32)cc1C,-24,1,37*,0
CC(=O)Oc1cccc2ccc(/C=C/c3ccc4c(c3)OCO4)nc12,14,-8,78*,0
COC(=O)c1ccc(Nc2nc3ccccc3n3c(C)nnc23)cc1,-3,2,4,0
CCN1CCN(c2ncn(-c3ccc(Nc4nccc(-c5cncc(N6CCOCC6)c5)n4)cc3)n2)CC1,6,2,60*,0
COc1ccc(C2=CC(c3ccc(OC)c(OC)c3)n3ncnc3N2)cc1 (stereo not drawn),12,-1,43*,0
COc1ccc(NC(=O)Cc2cc3ccccc3n2Cc2ccccc2)cc1,-4,2,-16,0
COc1ccc(C2Nc3ccc(C(=O)O)cc3C3C=CCC32)cc1 (stereo not drawn),73*,0,-3,-1
COC(=O)C(C)Oc1cc(OC(C)C(=O)OC)c2c3c(c(=O)oc2c1)CCC3 (stereo not drawn),-12,0,44*,1
O=C(Nc1ccccc1Cl)c1cc(F)ccc1[N+](=O)[O-],11,0,80*,0
Cc1c(N)cccc1-c1nc2ccccc2o1,-3,-3,57*,0
CC(O)CN(CC(C)O)S(=O)(=O)c1ccc2[nH]cc(C(=O)O)c(=O)c2c1 (stereo not drawn),10,-2,9,0
Cc1ccc(-c2cnc(SCC(=O)N3CCCC3)n2C)cc1,-17,-1,58*,0
O=C(CCC1CCCC1)NCc1ccc(Cl)cc1,5,-1,-3,0
Cc1cnc(Nc2ccc(C(F)(F)F)cc2)nc1NCc1cccc(C(F)(F)F)c1,-22,-2,11,0
O=C(NC(=S)Nc1ccccc1F)c1cccs1,11,0,-48,0
Cc1ccc(NC(=O)COc2ccc(Cl)cc2Cl)nc1,4,-3,70*,1
O=C(Nc1ccc(OC(F)(F)F)cc1)c1nn2c(c1Cl)NC(c1ccco1)CC2C(F)(F)F (stereo not drawn),-8,1,-2,0
COc1ccc(C(=O)Nn2c(SCC(=O)Nc3ccc(C)c(Cl)c3)nc3ccccc3c2=O)cc1,7,1,75*,0
Cn1c(Nc2nccc(Nc3ccc(N4CCOCC4)cc3)n2)nc2ccccc21,22,4,54*,0
CCOc1cccc(/C=N\NC(=O)c2ccc(Br)cc2)c1O,20,-1,13,-1
COc1ccc(C(=O)Nc2cccc(OC(=O)c3ccc(C)c(S(=O)(=O)N4CCOCC4)c3)c2)cc1,-8,-3,66*,0
Cc1cc(C)cc(C(=O)NC(=S)Nc2ccc3c(c2)C(=O)N(C)C3=O)c1,19,-1,3,0
NS(=O)(=O)c1ccc(NC(=S)Nc2ccccc2)cc1,0,-2,1,0
SMILES,MITF primary,GPR151 activ,TEAD-YAP block,FBW7 activator
Cc1ncn(-c2ccc(Nc3nccc(-c4cccc(S(C)(=O)=O)c4)n3)cc2)n1,-6,0,47*,0
Cc1ccc(Cl)c(NC(=O)C2CCN(c3nc(C)cc(C)n3)CC2)c1,6,2,-6,0
Cc1c(Cl)cccc1NC(=O)CCn1cccc1,3,0,-7,0
CCN(CC)CC(=O)Nc1ccc2c(c1)OCO2,3,0,-2,0
COCCCN1C(=O)c2[nH]nc(-c3ccccc3O)c2C1c1cccc(Cl)c1 (stereo not drawn),9,1,36*,0
CN(C)c1ccc(/C=N/Nc2nc(N)nc(N)n2)cc1,49,-1,-1,-2
COc1cccc(CNCC2CCCO2)c1OC (stereo not drawn),4,1,0,0
